Laboratory results taken from the supplement of paper PMC10849652.
Of roughly 7,900 targets only a part is listed; those with a hit were picked by preference. About 0.6% of all pairs of compound and target were hits.

Tests used:
Assay in all cases: log2 fold change, soluble protein after heating vs DMSO (PISA); higher = thermal stabilisation; K562 cells, 10 uM, 30 min; active = over 0.2 and 3.5 SD of the protein, either way, in both replicates (recomputed)
[1] = compound: C1COCCN1CCN2C3=CC=CC=C3N=C2NC(=O)C4=CC(=CC=C4)[N+](=O)[O-] [IRAK-1-4 Inhibitor I]
Outline: (§1)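 Soluble protein was defined as the supernatant after 21,000xg for 90 min. It came from K562 cells at 2×10^6 cells/mL given 10 μM compound for 30 min, heated in aliquots for 3 min across 48°C-58°C, pooled, and extracted in PBS with 0.5% NP-40 at 4°C, and was quantified by TMTpro 16plex LC-MS/MS with equalised channel sums. Thermal stability against control samples, from duplicates, is reported as log2 fold change.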

[2] = compound: C=CC(=O)N1CCC[C@@H](n2nc(-c3ccc(Oc4ccccc4)cc3)c3c(N)ncnc32)C1 [ibrutinib]
Outline: as §1

[3] = compound: CC(=O)c1cnc2ccc(-c3cc(Cl)c(O)c(Cl)c3)nc2c1N[C@H]1CC[C@H](CN(C)C)CC1
Outline: as §1

[4] = compound: CC(C)(C)Cn1c(N)nc2ccc(-c3[nH]c(C(C)(C)C)nc3-c3ccc(F)cc3)nc21 [ralimetinib]
Outline: as §1

[5] = compound: CC(C)(O)CC(=O)NCCn1ccc2ncnc(Nc3ccc(Oc4cccc(C(F)(F)F)c4)c(Cl)c3)c21
Outline: as §1

[6] = compound: CC(C)C1=C2N=C(C=C(N2N=C1)NCC3=CC=CC=C3)NCCCCCCN
Outline: as §1

[7] = compound: CC(C)C[C@@H](C=O)NC(=O)[C@H](CC(C)C)NC(=O)[C@H](CC(C)C)NC(=O)OCc1ccccc1
Outline: as §1

[8] = compound: CC(C)N(C[C@H]1O[C@@H](n2cnc3c(N)ncnc32)[C@H](O)[C@@H]1O)[C@H]1C[C@@H](CCc2nc3cc(C(C)(C)C)ccc3[nH]2)C1 [pinometostat]
Outline: as §1

[9] = compound: CC1=C(C(CC(=O)N1)C2=CC=C(C=C2)C(F)(F)F)C(=O)NC3=C(C=C4C(=C3)C=NN4)F
Outline: as §1

[10] = compound: CC1=C(C2=C(C=C1)C(=O)C3=CC=CC=C3N2CCCN)C
Outline: as §1

[11] = compound: CC1=C(C=C(C=C1)NC(=O)C2=CC(=CC=C2)C(C)(C)C#N)NC3=CC4=C(C=C3)N=CN(C4=O)C
Outline: as §1

[12] = compound: CC1=C(C=C(C=C1)NC(=O)C2=CC(=CC=C2)N(C)C)NC(=O)C3=CC=C(C=C3)O
Outline: as §1

[13] = compound: CC1=CC=C(C=C1)SC2=C3C=C(SC3=CN=C2)C(=O)N
Outline: as §1

[14] = compound: CC1=NC(=CC=C1)C2=C(N=C(N2)C(C)(C)C)C3=CC4=NC=CN=C4C=C3
Outline: as §1

[15] = compound: CCCCN(Cc1ccc(C(=O)NO)cc1)C(=O)Nc1ccccc1 [Nexturastat A]
Outline: as §1

[16] = compound: CCCS(=O)(=O)Nc1ccc(F)c(C(=O)c2c[nH]c3ncc(-c4ccc(Cl)cc4)cc23)c1F [vemurafenib]
Outline: as §1

[17] = compound: CCCS(=O)(=O)Nc1ccc(F)c(C(=O)c2c[nH]c3ncc(Cl)cc23)c1F
Outline: as §1

[18] = compound: CCCc1cc(C)[nH]c(=O)c1CNC(=O)c1cc(-c2ccnc(N3CCN(C)CC3)c2)cc2c1cnn2C(C)C
Outline: as §1

[19] = compound: CCN(CC)Cc1ccc2cc(COC(=O)Nc3ccc(C(=O)NO)cc3)ccc2c1 [givinostat]
Outline: as §1

[20] = compound: CCN(CCCOc1ccc2c(Nc3cc(CC(=O)Nc4cccc(F)c4)[nH]n3)ncnc2c1)CCOP(=O)(O)O [barasertib]
Outline: as §1

Measured: log2 fold change

SFXN5 (UniProt Q8TD22)
Sequence of UniProt Q8TD22 (Q8TD22 whole entry, looked up): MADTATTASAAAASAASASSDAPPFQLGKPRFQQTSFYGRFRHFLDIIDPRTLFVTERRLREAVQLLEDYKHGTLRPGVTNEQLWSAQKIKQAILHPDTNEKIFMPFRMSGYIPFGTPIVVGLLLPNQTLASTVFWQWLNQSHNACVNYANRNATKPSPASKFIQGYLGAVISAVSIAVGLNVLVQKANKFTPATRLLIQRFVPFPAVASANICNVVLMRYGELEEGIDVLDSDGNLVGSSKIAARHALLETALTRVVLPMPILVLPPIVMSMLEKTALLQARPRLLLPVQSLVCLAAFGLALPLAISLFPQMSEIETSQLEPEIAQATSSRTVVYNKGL
inactive: [1] 0.225 | [2] -0.048 | [3] -0.013 | [4] -0.001 | [5] -0.175 | [6] -0.083 | [7] 0.187 | [8] 0.03 | [9] 0.008 | [10] 0.09 | [11] -0.013 | [12] 0 | [13] 0.049 | [14] 0.024 | [15] -0.026 | [16] 0.135 | [17] 0.012 | [18] 0.012 | [19] 0.124 | [20] 0.057

RHEB (UniProt Q15382)
Sequence of UniProt Q15382 (Q15382 whole entry, looked up): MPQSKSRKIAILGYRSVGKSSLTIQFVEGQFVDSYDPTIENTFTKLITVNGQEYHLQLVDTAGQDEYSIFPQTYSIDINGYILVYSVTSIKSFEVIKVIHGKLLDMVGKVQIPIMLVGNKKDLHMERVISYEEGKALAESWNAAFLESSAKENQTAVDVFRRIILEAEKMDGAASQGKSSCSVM
active: [15] -0.277
inactive: [1] 0.006 | [2] -0.016 | [3] -0.04 | [4] -0.112 | [5] -0.01 | [6] 0.027 | [7] -0.055 | [8] -0.035 | [9] -0.014 | [10] 0.093 | [11] 0.008 | [12] -0.002 | [13] 0.008 | [14] 0.052 | [16] -0.004 | [17] 0.021 | [18] -0.026 | [19] -0.009 | [20] 0.014

SACM1L (UniProt Q9NTJ5)
Sequence of UniProt Q9NTJ5 (Q9NTJ5 whole entry, looked up): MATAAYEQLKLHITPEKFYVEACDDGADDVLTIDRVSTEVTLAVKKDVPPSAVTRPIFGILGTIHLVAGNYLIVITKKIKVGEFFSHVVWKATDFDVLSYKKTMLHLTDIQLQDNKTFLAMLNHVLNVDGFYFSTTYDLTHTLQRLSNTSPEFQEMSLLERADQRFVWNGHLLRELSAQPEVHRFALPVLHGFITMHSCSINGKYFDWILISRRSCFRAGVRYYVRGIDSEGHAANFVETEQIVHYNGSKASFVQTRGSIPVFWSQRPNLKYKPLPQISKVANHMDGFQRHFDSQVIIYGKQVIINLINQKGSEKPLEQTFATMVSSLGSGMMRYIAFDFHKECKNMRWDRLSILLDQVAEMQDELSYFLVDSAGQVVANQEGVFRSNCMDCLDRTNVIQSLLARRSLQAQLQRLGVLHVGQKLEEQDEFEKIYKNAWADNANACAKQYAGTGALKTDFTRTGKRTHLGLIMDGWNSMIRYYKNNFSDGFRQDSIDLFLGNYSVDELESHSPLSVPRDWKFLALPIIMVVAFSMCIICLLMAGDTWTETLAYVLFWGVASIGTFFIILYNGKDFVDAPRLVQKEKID
inactive: [1] 0.008 | [2] -0.031 | [3] -0.022 | [4] 0.064 | [5] -0.007 | [7] -0.01 | [8] -0.042 | [9] -0.035 | [10] 0.029 | [11] 0.08 | [12] -0.024 | [13] -0.004 | [14] 0.031 | [15] -0.03 | [16] 0.052 | [17] 0.069 | [18] 0.043 | [19] 0.028 | [20] 0.049
active: [6] -0.262

SEPTIN5 (UniProt Q99719)
Sequence of UniProt Q99719 (Q99719 whole entry, looked up): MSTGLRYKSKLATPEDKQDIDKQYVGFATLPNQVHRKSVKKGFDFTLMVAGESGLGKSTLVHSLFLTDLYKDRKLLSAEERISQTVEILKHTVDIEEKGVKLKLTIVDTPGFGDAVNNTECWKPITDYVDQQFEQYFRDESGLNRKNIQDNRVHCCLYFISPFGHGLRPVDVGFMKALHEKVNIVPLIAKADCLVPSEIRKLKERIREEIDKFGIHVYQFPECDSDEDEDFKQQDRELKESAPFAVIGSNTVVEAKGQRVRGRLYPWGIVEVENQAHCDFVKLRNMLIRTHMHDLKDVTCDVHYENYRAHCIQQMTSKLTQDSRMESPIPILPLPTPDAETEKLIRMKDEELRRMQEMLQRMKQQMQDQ
inactive: [1] 0.014 | [2] -0.013 | [3] -0.031 | [4] -0.084 | [5] -0.03 | [6] 0.034 | [7] -0.051 | [8] -0.041 | [9] -0.005 | [10] 0.011 | [11] 0.026 | [12] 0 | [13] 0.007 | [14] 0.003 | [15] -0.06 | [16] -0.015 | [17] -0.015 | [18] 0.104 | [19] -0.006 | [20] -0.013

RPS27A (UniProt P62979)
active: [10] -0.557
inactive: [1] -0.055 | [2] 0.141 | [3] 0.054 | [4] 0.082 | [5] 0.216 | [6] 0.051 | [7] 0.114 | [8] 0.078 | [9] 0.157 | [11] -0.023 | [12] -0.011 | [13] -0.179 | [14] -0.075 | [15] 0.368 | [16] -0.126 | [17] -0.224 | [18] 0.152 | [19] -0.109 | [20] -0.119

RIC8A isoform 3 (UniProt Q9NPQ8)
Sequence of UniProt Q9NPQ8 (Q9NPQ8 whole entry, looked up): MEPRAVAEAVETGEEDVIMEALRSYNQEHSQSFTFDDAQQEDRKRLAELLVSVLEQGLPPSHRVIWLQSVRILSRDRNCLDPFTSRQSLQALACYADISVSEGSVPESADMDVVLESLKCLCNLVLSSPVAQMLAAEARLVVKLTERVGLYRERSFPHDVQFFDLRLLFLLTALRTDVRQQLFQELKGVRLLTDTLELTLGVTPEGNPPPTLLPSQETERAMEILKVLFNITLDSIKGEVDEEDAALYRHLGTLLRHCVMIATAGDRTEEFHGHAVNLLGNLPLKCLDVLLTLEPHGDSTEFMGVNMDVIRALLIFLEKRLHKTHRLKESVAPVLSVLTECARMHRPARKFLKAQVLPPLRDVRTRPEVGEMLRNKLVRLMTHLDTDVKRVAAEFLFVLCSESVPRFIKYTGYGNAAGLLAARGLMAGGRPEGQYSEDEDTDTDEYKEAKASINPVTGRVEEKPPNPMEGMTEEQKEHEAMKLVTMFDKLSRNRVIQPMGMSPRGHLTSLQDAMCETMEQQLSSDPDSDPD
inactive: [1] -0.073 | [2] -0.051 | [3] -0.193 | [4] 0.06 | [5] -0.052 | [6] -0.354 | [7] 0.066 | [8] 0.166 | [9] -0.005 | [10] -0.132 | [11] 0.074 | [12] -0.051 | [13] 0.024 | [14] 0.023 | [15] 0.198 | [16] 0.028 | [17] 0.085 | [18] 0.111 | [19] 0.028 | [20] 0.073

SEH1L isoform 1 (UniProt Q96EE3)
Sequence of UniProt Q96EE3 (Q96EE3 whole entry, looked up): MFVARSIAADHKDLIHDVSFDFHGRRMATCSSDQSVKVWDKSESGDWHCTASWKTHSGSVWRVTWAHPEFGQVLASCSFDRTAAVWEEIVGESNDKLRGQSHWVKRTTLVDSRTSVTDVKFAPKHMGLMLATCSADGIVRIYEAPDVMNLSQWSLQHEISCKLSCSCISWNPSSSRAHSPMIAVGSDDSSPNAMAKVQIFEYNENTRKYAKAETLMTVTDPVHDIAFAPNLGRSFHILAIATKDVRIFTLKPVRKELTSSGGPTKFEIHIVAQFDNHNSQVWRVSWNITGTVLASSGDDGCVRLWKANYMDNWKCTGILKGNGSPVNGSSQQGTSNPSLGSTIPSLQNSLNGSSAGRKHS
inactive: [1] 0.028 | [2] -0.021 | [3] -0.056 | [4] -0.014 | [5] 0.03 | [6] -0.019 | [7] -0.026 | [8] 0.011 | [9] 0.039 | [10] 0 | [11] -0.004 | [12] 0.015 | [13] 0.005 | [14] -0.019 | [15] 0.011 | [16] 0.005 | [17] 0.048 | [18] -0.033 | [19] 0.005 | [20] 0.008

RSPRY1 (UniProt Q96DX4)
Sequence of UniProt Q96DX4 (Q96DX4 whole entry, looked up): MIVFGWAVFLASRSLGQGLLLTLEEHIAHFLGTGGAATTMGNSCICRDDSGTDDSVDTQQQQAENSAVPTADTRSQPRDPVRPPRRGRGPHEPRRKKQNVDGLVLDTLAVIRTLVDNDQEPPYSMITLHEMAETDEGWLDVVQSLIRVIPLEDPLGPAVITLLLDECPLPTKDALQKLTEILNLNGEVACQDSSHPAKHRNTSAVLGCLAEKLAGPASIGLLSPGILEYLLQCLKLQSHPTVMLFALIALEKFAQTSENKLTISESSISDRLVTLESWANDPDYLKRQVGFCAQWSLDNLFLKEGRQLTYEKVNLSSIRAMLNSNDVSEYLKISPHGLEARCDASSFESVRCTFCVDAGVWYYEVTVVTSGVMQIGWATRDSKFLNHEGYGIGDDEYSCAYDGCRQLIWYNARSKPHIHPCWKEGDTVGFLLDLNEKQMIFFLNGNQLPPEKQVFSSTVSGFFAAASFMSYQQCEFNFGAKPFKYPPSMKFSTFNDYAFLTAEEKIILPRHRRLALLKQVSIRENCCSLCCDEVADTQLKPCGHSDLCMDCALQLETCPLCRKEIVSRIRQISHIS
inactive: [1] 0.018 | [2] 0.027 | [3] 0.02 | [4] -0.019 | [5] -0.036 | [6] 0 | [7] 0.079 | [8] -0.048 | [9] 0.033 | [10] -0.066 | [11] 0.106 | [12] -0.026 | [13] -0.183 | [14] -0.035 | [15] -0.021 | [16] 0.034 | [17] -0.031 | [18] -0.107 | [19] -0.007 | [20] -0.004

RPL31 (UniProt P62899)
inactive: [1] -0.168 | [2] -0.021 | [3] 0.138 | [4] 0.1 | [5] 0.052 | [6] -0.013 | [7] 0.14 | [8] 0.273 | [9] -0.006 | [11] -0.005 | [12] 0.01 | [13] -0.086 | [14] -0.075 | [15] 0.168 | [16] -0.145 | [17] -0.15 | [18] 0.092 | [19] 0.031 | [20] -0.149
active: [10] -0.625

SESN2 (UniProt P58004)
Sequence of UniProt P58004 (P58004 whole entry, looked up): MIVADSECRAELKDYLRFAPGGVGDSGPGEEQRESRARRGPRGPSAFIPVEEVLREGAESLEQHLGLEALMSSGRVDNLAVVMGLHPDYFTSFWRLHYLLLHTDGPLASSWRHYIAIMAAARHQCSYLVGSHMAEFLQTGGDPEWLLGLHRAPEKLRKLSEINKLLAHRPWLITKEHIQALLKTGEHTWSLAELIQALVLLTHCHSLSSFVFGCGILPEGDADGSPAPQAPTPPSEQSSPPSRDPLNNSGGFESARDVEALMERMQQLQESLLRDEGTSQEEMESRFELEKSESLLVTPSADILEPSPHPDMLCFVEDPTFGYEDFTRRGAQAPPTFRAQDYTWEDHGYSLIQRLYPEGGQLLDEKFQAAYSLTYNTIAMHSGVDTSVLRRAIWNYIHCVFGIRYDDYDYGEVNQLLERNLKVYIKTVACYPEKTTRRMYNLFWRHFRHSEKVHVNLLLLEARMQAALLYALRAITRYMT
inactive: [1] -0.143 | [2] 0.034 | [3] 0 | [4] 0.21 | [5] -0.049 | [6] -0.407 | [7] 0.055 | [8] 0.081 | [9] 0.041 | [10] -0.017 | [11] 0.166 | [12] -0.069 | [13] -0.017 | [14] -0.031 | [15] 0.094 | [16] 0.194 | [17] 0.186 | [18] 0.19 | [19] 0.046 | [20] 0.119

RNF167 (UniProt Q9H6Y7)
inactive: [1] -0.001 | [2] 0.015 | [3] 0.039 | [4] -0.018 | [5] -0.025 | [6] -0.047 | [7] -0.009 | [8] 0.015 | [9] 0.064 | [10] 0 | [11] 0.037 | [12] 0.008 | [13] -0.041 | [14] 0.037 | [15] -0.059 | [16] 0.031 | [17] -0.06 | [18] -0.096 | [19] 0.005 | [20] 0.018

SCPEP1 (UniProt Q9HB40)
Sequence of UniProt Q9HB40 (Q9HB40 whole entry, looked up): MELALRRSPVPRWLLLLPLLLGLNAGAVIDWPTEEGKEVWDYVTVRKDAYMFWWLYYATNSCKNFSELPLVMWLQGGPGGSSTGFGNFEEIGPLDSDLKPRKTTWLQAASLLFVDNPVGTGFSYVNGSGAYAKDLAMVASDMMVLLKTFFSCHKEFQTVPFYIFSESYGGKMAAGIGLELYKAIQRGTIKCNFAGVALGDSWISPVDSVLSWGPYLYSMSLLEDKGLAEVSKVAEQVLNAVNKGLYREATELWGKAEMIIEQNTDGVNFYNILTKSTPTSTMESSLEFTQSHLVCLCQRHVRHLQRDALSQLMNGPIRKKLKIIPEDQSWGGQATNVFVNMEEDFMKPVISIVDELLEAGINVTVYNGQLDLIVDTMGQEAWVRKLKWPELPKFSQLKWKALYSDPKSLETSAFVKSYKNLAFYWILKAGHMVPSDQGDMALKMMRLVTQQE
active: [6] -0.5
inactive: [1] 0.044 | [2] 0.072 | [3] -0.008 | [4] -0.005 | [5] -0.038 | [7] 0.007 | [8] -0.032 | [9] -0.006 | [10] 0.073 | [11] -0.003 | [12] 0.016 | [13] 0.05 | [14] 0.022 | [15] -0.035 | [16] 0.002 | [17] 0.013 | [18] -0.028 | [19] -0.031 | [20] 0.012

RRAS2 isoform 4 (UniProt P62070)
Sequence of UniProt P62070 (P62070 whole entry, looked up): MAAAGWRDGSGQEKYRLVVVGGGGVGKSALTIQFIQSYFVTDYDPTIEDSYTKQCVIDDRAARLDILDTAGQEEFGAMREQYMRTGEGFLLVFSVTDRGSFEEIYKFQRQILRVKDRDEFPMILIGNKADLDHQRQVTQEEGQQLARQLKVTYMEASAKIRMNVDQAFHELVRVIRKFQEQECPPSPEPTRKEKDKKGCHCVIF
inactive: [1] 0.011 | [2] 0.097 | [3] -0.009 | [4] -0.023 | [5] 0.242 | [6] 0.077 | [7] 0.005 | [8] -0.034 | [9] -0.019 | [10] 0.077 | [11] -0.016 | [12] -0.02 | [13] -0.009 | [14] -0.021 | [15] -0.015 | [16] 0.011 | [17] -0.037 | [18] -0.034 | [19] -0.017 | [20] -0.049

RAB5IF isoform 5 (UniProt Q9BUV8)
Sequence of UniProt Q9BUV8 (Q9BUV8 whole entry, looked up): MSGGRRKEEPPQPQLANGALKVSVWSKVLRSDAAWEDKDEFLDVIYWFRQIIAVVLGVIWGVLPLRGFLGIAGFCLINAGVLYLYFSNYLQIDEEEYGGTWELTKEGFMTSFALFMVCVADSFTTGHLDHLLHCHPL
inactive: [1] -0.082 | [2] 0.031 | [3] 0.048 | [4] 0.3 | [5] 0.021 | [6] -0.187 | [7] -0.143 | [8] -0.105 | [9] -0.12 | [10] -0.036 | [11] 0.044 | [12] 0.01 | [13] -0.042 | [14] 0.247 | [15] -0.143 | [16] 0.047 | [17] 0.012 | [18] 0.244 | [19] -0.007 | [20] -0.003

SART3, A0A499FI31
inactive: [1] -0.021 | [2] -0.017 | [3] 0.062 | [4] 0.002 | [5] -0.033 | [7] -0.051 | [8] -0.025 | [9] 0.021 | [11] 0.015 | [12] -0.05 | [13] -0.014 | [14] 0.04 | [15] -0.043 | [16] 0.023 | [17] 0.072 | [18] -0.013 | [19] 0.012 | [20] 0.022
active: [6] -0.379 | [10] -0.377

SLBP (UniProt Q14493)
Sequence of UniProt Q14493 (Q14493 whole entry, looked up): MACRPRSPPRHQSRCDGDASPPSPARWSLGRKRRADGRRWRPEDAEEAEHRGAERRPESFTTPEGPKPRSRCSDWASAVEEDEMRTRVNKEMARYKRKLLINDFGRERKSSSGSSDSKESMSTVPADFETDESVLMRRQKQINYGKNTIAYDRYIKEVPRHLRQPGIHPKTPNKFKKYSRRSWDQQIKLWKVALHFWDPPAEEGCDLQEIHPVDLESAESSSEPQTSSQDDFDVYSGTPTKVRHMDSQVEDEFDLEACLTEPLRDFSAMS
inactive: [1] -0.123 | [2] -0.162 | [4] -0.068 | [5] -0.09 | [6] -0.206 | [7] 0.162 | [8] -0.034 | [9] 0.098 | [10] -0.126 | [11] -0.012 | [12] -0.08 | [13] 0.019 | [14] 0.099 | [15] -0.218 | [16] 0.028 | [17] 0.057 | [18] 0.024 | [19] 0.055 | [20] 0.06
active: [3] -0.38
